High-throughput results from PubChem.
This is a sample that favours compounds with a hit; in the whole collection about 3.5% have one here.
TEAD-YAP inh: TEAD-YAP interaction inhibition; hit rate 1.4% among 640,000; HEK-TIYL cells, TEAD-Gal4/YAP UAS-luciferase luminescence; inhibition, % at 9.12 µM; in the data active means inhibition above about 32%
FBW7 activator: activators of human E3 ligase FBW7. AlphaScreen FBW7–phospho-cyclin E peptide binding, activator screen. normalized activity (activation), % at 26.1 µM. hit rate 0.13% among 650,000. AID 1259310; in the data active means normalized activity above about 1.9%;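 further: purified mutant Fbw7 with reduced substrate affinity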
GPR151 ag: human GPR151 activation. Q8TDV0. PathHunter beta-arrestin GPR151 cells, luminescence. hit rate 1% among 650,000. activation, % at 11.2 µM; in the data active means activation above about 4.9%
MITF primary: human MITF inhibition, primary screen; hit rate 0.91% among 650,000; AID 1259374; O75030; inhibition, % at 2.6 µM; AlphaScreen MITF homodimerization, bead proximity signal; in the data active means inhibition above about 50%
Target sequence (O75030 whole entry, looked up): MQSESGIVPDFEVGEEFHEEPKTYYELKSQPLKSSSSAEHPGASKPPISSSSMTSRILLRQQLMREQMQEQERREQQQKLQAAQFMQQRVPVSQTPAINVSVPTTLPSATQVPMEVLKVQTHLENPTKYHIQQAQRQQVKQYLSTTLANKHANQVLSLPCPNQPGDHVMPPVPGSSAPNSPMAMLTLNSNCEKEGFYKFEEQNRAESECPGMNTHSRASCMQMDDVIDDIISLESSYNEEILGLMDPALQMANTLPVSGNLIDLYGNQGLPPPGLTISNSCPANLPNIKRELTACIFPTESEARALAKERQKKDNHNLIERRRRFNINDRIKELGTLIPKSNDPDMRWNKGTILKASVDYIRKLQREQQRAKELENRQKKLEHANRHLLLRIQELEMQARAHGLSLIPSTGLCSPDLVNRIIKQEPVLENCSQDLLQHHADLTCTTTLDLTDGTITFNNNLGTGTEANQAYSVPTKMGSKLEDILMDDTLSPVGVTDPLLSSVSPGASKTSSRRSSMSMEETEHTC
Of the large screens only hits and unclear results are named; the others gave an inactive call.

COc1cc(S(=O)(=O)N(Cc2ccccc2F)C2CCCC2)ccc1-n1cnnn1	TEAD-YAP inh 67
COc1ccc(Cl)cc1NC1=C(Cl)C(=O)N(Cc2ccccc2)C1=O	TEAD-YAP inh 72, MITF primary 64
O=C(CCl)NCC1(c2ccccc2)CCCC1	TEAD-YAP inh 58
Cc1cc2c(N3CCN(c4ccccc4)CC3)ncnc2s1	none
O=C(CSc1nnc(-c2ccc3c(c2)OCO3)o1)Nc1ccc2[nH]c(=O)[nH]c2c1	FBW7 activator 4.6
CC1CCN(C(=O)c2cc3nc(-c4ccc(Cl)cc4)cc(C(F)(F)F)n3n2)CC1	none
O=C(CCN1CCc2ccccc2C1)c1ccc2c(c1)OCCO2	none
COC(=O)c1c2c(n3cc4ccccc4cc13)C(=O)c1ccccc1C2=O	MITF primary 87.0
O=C(Nc1ccccc1)c1cccc(N2CCN(c3ccccn3)CC2)n1	none
CC(C)(C)n1nc2c(c1NC(=O)c1cc([N+](=O)[O-])ccc1Cl)CSC2	TEAD-YAP inh 89
CC1=C/C(=C/c2ccco2)C(=O)O1	MITF primary 65.4
O=C(O)CCc1ccc(-c2cnn3c(NCc4ccccn4)ccnc23)cc1	none
CN(C(=O)c1cccc([N+](=O)[O-])c1)C1(C)CCS(=O)(=O)C1 (centres undefined)	none
CCOc1ccc(C2Nc3ccccc3C(=O)N2c2ccc(F)c(Cl)c2)cc1 (centres undefined)	none
CCOC(=O)c1ccc(NC(=O)c2ccc(C)c(S(=O)(=O)N3CCOCC3)c2)cc1	TEAD-YAP inh 37
O=c1/c(=C/c2ccc(O)c(Cl)c2)sc2nc3ccccc3n12	TEAD-YAP inh 52.6
CCOC(=O)C1=C(C)NC(C)=C(C(=O)OCC)C1c1cc(Cl)cc(Cl)c1OC	none
O=C(c1ccco1)N1CCN=C1SCc1cccc([N+](=O)[O-])c1	none
CC(CCc1ccccc1)NC(=O)CCCn1c(=S)[nH]c2cc3c(cc2c1=O)OCO3 (centres undefined)	none
CCn1cnc2cc(NCc3cc(OC)c(OC)c(OC)c3)ccc21	TEAD-YAP inh 57.5
CC1CCCCC1NC(=O)c1ccc[nH]c1=S (centres undefined)	none
Cc1ccc(NC(=O)/C=C/c2ccco2)nc1	none
COC(=O)c1ccccc1NC(=O)Cn1c(-c2nonc2N)nc2ccccc21	TEAD-YAP inh 54
CCOc1ccc2ccccc2c1/C=N/NC(N)=S	TEAD-YAP inh 40.3
COCCCNc1nc2c(S(=O)(=O)c3ccccc3)nnn2c2ccccc12	none
CC(=O)Nc1nc2ccc(NC(=O)c3c([N+](=O)[O-])cnn3C)cc2s1	TEAD-YAP inh 53
COc1cc(-c2cnc3ccc(NCc4cccs4)nn23)ccc1O	TEAD-YAP inh 40
CC(=O)CC(=O)Nc1ccnn1-c1ccccc1	none
CN(C)CCNc1ccnc2c(-c3cccc(C(N)=O)c3)cnn12	TEAD-YAP inh 57.2
O=C(NCc1ccco1)c1cnc(N2CCCC2)nc1	none
COc1ccc(-c2cnc(NCc3cccc(C)c3)n2C)cc1	none
CN1C/C(=C/c2cccnc2)C(=O)/C(=C/c2cccnc2)C1	TEAD-YAP inh 74
O=C(N/N=C/c1c[nH]c2ccccc12)/C(=C/c1ccccc1O)NC(=O)c1ccccc1	TEAD-YAP inh 86
COc1ccccc1/C=C(\NC(=O)c1ccccc1)C(=O)Nc1cccc(O)c1	TEAD-YAP inh 40
O=C(N/N=C/c1ccc(Cl)c(Cl)c1)C(=O)Nc1cccc(Cl)c1	none
O=C(Nc1cccc2ccccc12)c1cc2cc([N+](=O)[O-])ccc2oc1=O	none
COc1ccc(CN2CCc3ccccc3C2)c(OC)c1	none
C=CCNC(=O)C1CCC(=O)N1C(C)C (centres undefined)	FBW7 activator 2.1
CO[C@H]1O[C@@H]2O[C@@]3(C)CC[C@H]4[C@H](C)CC[C@@H]([C@H]1C)[C@@]24OO3	none
Cc1cc(Nc2ccccc2)nc(Nc2ccc(N3CCOCC3)cc2)n1	TEAD-YAP inh 35
COc1ccccc1C(Nc1cc(C)ccn1)c1ccc2cccnc2c1O (centres undefined)	TEAD-YAP inh 84
CCS(=O)(=O)c1ncc(Cl)c(C(=O)Nc2cccc(Cl)c2C)n1	TEAD-YAP inh 57
N[C@H](C(=O)O)[C@H](O)c1ccc(O)c(O)c1	MITF primary 54
CCOc1ccc(C(=O)CCNCCC(=O)O)cc1	none
Fc1ccc(CN2CCOc3ccc(-c4ccncc4)cc32)cc1	TEAD-YAP inh 43
